# The source made the active and inactive calls. How the source made its calls: active means hit-call score of the fitted dose curve at least 0.9, where 1 is the maximum; inactive means score below 0.9.
# Experiment: ATG_M_06_CIS: Attagene CIS-FACTORIAL HepG2 Assay for M06 Transcription Factor (Internal Marker) (AID 2282950)
# Conditions: HepG2 Attagene CIS-FACTORIAL M06 internal marker reporter; actives raise or lower the signal
# Method: ATG_CIS is a cell-based, multiplexed-readout assay that uses HepG2, a human liver cell line, with measurements taken at 24 hours after chemical dosing in a 24-well plate.ATG_M_06_CIS is one of 52 assay component(s) measured or calculated from the ATG_CIS assay. It is designed to make measurements of mRNA induction, a form of inducible reporter, as detected with fluorescence intensity signals by Reverse transcription polymerase chain reaction (RT-PCR) and Capillary electrophoresis technology.Data from the assay component ATG_M_06_CIS was analyzed into 1 assay endpoint. This assay endpoint, ATG_M_06_CIS, was analyzed with bidirectional fitting relative to DMSO as the negative control and baseline of activity. Using a type of inducible reporter, measures of mRNA for gain or loss-of-signal activity can be used to understand the background control at the transcription factor-level as they relate to the gene . Furthermore, this assay endpoint can be referred to as a secondary readout, because this assay has produced multiple assay endpoints where this one serves a background control function. To generalize the intended target to other relatable targets, this assay endpoint is annotated to the background measurement intended target family, where the subfamily is internal marker.
# Human liver HepG2 cells are transiently transfected with multiple reporter transcription units (MRTUs) in 6-well plates using FuGene 6 reagent (Roche; 3 ml FuGene/1 mg DNA). The MRTU constructs are regulated by a cis-regulating element (promoter). […] A major difference between the CIS and TRANS system is that in CIS activities of endogenous TFs are measured, whereas the TRANS assay evaluates changes in activities of exogenous, chimeric NR-Gal4 proteins. […] At the end of 24 hour incubation, total RNA was isolated using TriZol reagent (Invitrogen). The isolated RNA is then reverse-transcribed using oligo(dT) primer and Mo-MLV reverse transcriptase (Invitrogen) with DNAse I (Ambion) treatment for 30 min. The one-tenth of the produced cDNA was amplified by PCR using Taq DNA polymerase (Invitrogen) and two reporter sequence-specific primers. The PCR products were fluorescently labeled by primer extension with 6-arboxyfluorescein (6-FAM) 5'-labeled reporter sequence-specific primer (2 min at 95 C, 20 s at 68 C and 10 min at 72 C) and these products were digested with 5U of HpaI (New England Biolabs) for 2h at 37 C. The fragments were purified using Qiaquick PCR columns (Qiagen), analyzed on an ABI 3130xL genetic analyzer (Applied Biosystems) with peak positions identified by using a set of X-rhodamine (ROX)-labeled MapMarker1000 molecular weight standards (BioVentures). The raw capillary electrophoresis data was processed using Attagraph software (Attagene).
row,SMILES,outcome
1,ClC1=C(Cl)[C@]2(Cl)[C@@H]3[C@@H]4C[C@@H]([C@H]5O[C@@H]45)[C@@H]3[C@@]1(Cl)C2(Cl)Cl,inactive
2,ClC1=C(Cl)[C@]2(Cl)[C@@H]3[C@H]4C[C@H]([C@@H]5O[C@H]45)[C@@H]3[C@@]1(Cl)C2(Cl)Cl,inactive
3,Nn1cnnc1,inactive
4,Clc1ccc(C(c2ccccc2Cl)C(Cl)(Cl)Cl)cc1 (stereo not given),inactive
5,CC(c1ccc(O)cc1)(c1ccc(O)cc1)c1ccc(O)cc1,inactive
6,C[C@]12CCC(=O)C=C1CC[C@@H]1[C@@H]2CC[C@@]2(C)[C@H]1CC[C@]2(C)O,inactive
7,OCC(O)CO,inactive
8,CCC(=O)O[C@H]1CC[C@H]2[C@@H]3CCC4=CC(=O)CC[C@]4(C)[C@H]3CC[C@]12C,inactive
9,Oc1c(Cl)c(Cl)c(Cl)c(Cl)c1Cl,inactive
10,ClC1=C(Cl)[C@]2(Cl)[C@@H]3[C@@H](Cl)[C@H]4O[C@H]4[C@@H]3C1(Cl)C2(Cl)Cl,inactive
11,CCOP(=S)(OCC)SCSC(C)(C)C,inactive
12,CCSC(=O)N(CC)C1CCCCC1,inactive
13,ClC(Cl)=C(c1ccc(Cl)cc1)c1ccc(Cl)cc1,inactive
14,Oc1ccc(Cl)cc1Cl,inactive
15,CC#Cc1cc(C)nc(Nc2ccccc2)n1,inactive
16,O=S(=O)(O)C(F)(F)C(F)(F)C(F)(F)C(F)(F)C(F)(F)C(F)(F)F,inactive
17,Oc1ccc(C(c2ccc(O)cc2)(C(F)(F)F)C(F)(F)F)cc1,inactive
18,CCOCCOC(C)=O,inactive
19,CCC(C)(c1ccc(O)cc1)c1ccc(O)cc1,inactive
20,CCCCCCOC(=O)c1ccccc1C(=O)OCCCCCC,inactive

row,SMILES,outcome
1,CO/C=C(/C(=O)OC)c1ccccc1COc1cccc(C(F)(F)F)n1,inactive
2,Sc1ccccc1,inactive
3,Cc1cc2c3c(c1)C(c1ccccc1)=N[C@@H](NC(=O)c1ccncc1)C(=O)N3CC2,inactive
4,Cc1cccc([N+](=O)[O-])c1,inactive
5,CCCN(CCC)N=O,inactive
6,O=C(NC(=O)c1cc(F)c(F)cc1Cl)Nc1cc(F)ccc1N1CCC(C(=O)O)CC1,inactive
7,CC(C)(O)C(=O)Nc1ccc([N+](=O)[O-])c(C(F)(F)F)c1,inactive
8,CN(C)c1nc(=O)n(C2CCCCC2)c(=O)n1C,inactive
9,CCOC(=O)C(O)(c1ccc(Cl)cc1)c1ccc(Cl)cc1,inactive
10,c1ccc(-c2ccccc2)cc1,inactive
11,CC1=C2C[C@H]3[C@@H](CC=C4C[C@@H](O)CC[C@@]43C)[C@@H]2CC[C@]12O[C@@H]1C[C@H](C)CN[C@H]1[C@H]2C,inactive
12,Clc1ccc(C(Cl)(Cl)Cl)cc1,inactive
13,CCCCCCCCCc1ccc(O)cc1,inactive
14,c1cc2ccc3cccc4ccc(c1)c2c34,inactive
15,Cc1cc(O)ccc1Cl,inactive
16,Cc1ccccc1O,inactive
17,Nc1ccc(-c2ccc(N)cc2)cc1,inactive
18,N#Cc1ccc(N(CC(N)=O)CC(F)(F)F)cc1C(F)(F)F,inactive
19,Cc1cc(-c2ccc(N)c(C)c2)ccc1N,inactive
20,O=C(O)C(F)(F)C(F)(F)C(F)(F)C(F)(F)C(F)(F)F,inactive
